# Laboratory results: PubChem BioAssay AID1117308 (National Center for Advancing Translational Sciences (NCATS), 2015)
# This is one part of the list. Activity calls are given as the source filed them. Calls come from the whole dose curve.
# Conditions: Ebola pseudovirus entry assay, ratio channel
Structure (SMILES),AC50,outcome
CCCC(C(=O)OCCN(CC)CC)(c1ccccc1)c1ccccc1,4.85 µM (active),–
Clc1ccc(C(Cn2ccnc2)OCc2ccsc2Cl)c(Cl)c1 (centres undefined),13.7 µM (active),–
CO[C@]12CC[C@@]3(C[C@@H]1[C@](C)(O)C(C)(C)C)[C@@H]1Cc4ccc(O)c5c4[C@@]3(CCN1CC1CC1)[C@H]2O5,9.87 µM (active),–
CO[C@H]1C[C@@H]2CC[C@@H](C)[C@@](O)(O2)C(=O)C(=O)N2CCCC[C@@H]2C(=O)O[C@H]([C@@H](C)C[C@@H]2CC[C@H](O)[C@H](OC)C2)CC(=O)[C@H](C)C=C(C)[C@@H](O)[C@@H](OC)C(=O)[C@H](C)C[C@H](C)C=CC=CC=C1C,–,inactive
CCCCN(CCCC)CCC(O)c1cc2c(Cl)cc(Cl)cc2c2cc(C(F)(F)F)ccc12 (centres undefined),13.7 µM (active),–
COc1ccccc1OCCNCC(O)COc1cccc2[nH]c3ccccc3c12 (centres undefined),17.2 µM (active),–
CC[C@]1(O)C[C@@H]2CN(CCc3c([nH]c4ccccc34)[C@@](C(=O)OC)(c3cc4c(cc3OC)N(C)[C@H]3[C@@](O)(C(=O)OC)[C@H](OC(C)=O)[C@]5(CC)C=CCN6CC[C@]43[C@@H]65)C2)C1,0.137 µM (active),–
CN(C(=O)CN(CCO)CC(=O)N(C)C(C)(C)Cc1ccccc1)C(C)(C)Cc1ccccc1,6.11 µM (active),–
CCN(CC)CCCC(C)Nc1ccnc2cc(Cl)ccc12 (centres undefined),15.3 µM (active),–
